The results in this text go back to PubChem BioAssay (NCI).

Common to all, as to test: NCI-60 one-dose screen, 48 h (100 = growth as untreated, 0 = no growth, -100 = all killed)
Holding throughout (conditions): 10 µM unless noted

The subject of assay [1] is NCI-H23 lung.
The test system of assay [2] is NCI-H226 lung.
In assay [3] the test system is NCI-H322M lung.
In assay [4] the test system is HOP-62 NSCLC.
Assay [5] deals with NCI-H460 lung.
The subject of assay [6] is HOP-92 NSCLC.
The subject of assay [7] is NCI-H522 lung.
Assay [8] deals with A549/ATCC NSCLC.
Assay [9] deals with 786-0 renal.
Assay [10] relates to COLO 205 colon.
For assay [11], the system named is DU-145 prostate.
For assay [12], the system named is K-562 leukemia.
Assay [13] concerns MALME-3M melanoma.
Assay [14] relates to MDA-MB-231 breast.
For assay [15], the system named is RXF 393 renal.
Assay [16] deals with SF-268 CNS.
In assay [17] the test system is SF-295 CNS.
Assay [18] deals with SF-539 CNS.
Assay [19] has as its system UACC-257 melanoma.
Assay [20] concerns M14 melanoma.

Compounds without any hit were thinned out: in the full panel of roughly 83,000, 20% have a hit.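 Assay: single dose, 48 h. Readout: percent growth (0 = no net growth; negative = cell death). Active: <10.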 Unmarked numbers belong to inactive results. Activity calls are given as the source filed them.

With `Cc1cc2c(c(C)n1)CN(C(=O)Nc1nc(-c3cncs3)ccc1N)C2`, the growth was 104% in assay [1]; 107% in assay [2]; 97.8% in assay [3]; 99.6% in [4]; 106% in [5]; 90.1% in assay [6]. The growth in assay [7] was 87.5%; in assay [8], 111%; in [9] it was 102%; in assay [10], 110%; in assay [11] it was 107%; in assay [12], 101%. In addition, the growth is 96.7% in assay [13]; 113% in [14]; 111% in assay [15]; 101% in assay [16]; 99.5% in [17]; 86.5% in [18]. Further, the growth in assay [19] is 103%; in [20], 104%.

Regarding `CC1=NN(c2cccc(Cl)c2)C(=O)/C1=C\C=C\c1ccccc1`, the growth in [1] was 26.3%; in assay [2], 3.87% (active); in assay [3], 112%; in assay [4], 22.3%; in assay [5], 101%; in assay [6] it was 101%. For the same molecule, the growth in assay [7] was 34.4%; in [8] it was 94.5%; in [9] it was 35.5%; in assay [10] it was 4.77% (active); in assay [11], 112%; in assay [12], 76.9%. The growth in assay [13] was 116%; in assay [14], 13.7%; in assay [15], -87.7% (active); in [16], 75.5%; in [17] it was 101%; in assay [18] it was 21.6%. Moreover, the growth in [19] is 63.3%; in assay [20], 14.4%.

`C=C(CNCCO)[C@@H]1CC[C@]2(CO)CC[C@]3(C)[C@H](CC[C@@H]4[C@@]5(C)CCC(NCCO)C(C)(C)[C@@H]5CC[C@]43C)[C@@H]12` (stereo not given in full): the growth was 95.5% in [1]; 96.5% in assay [2]; 89.2% in assay [3]; 93.4% in assay [4]; 50.3% in assay [5]; 65.5% in assay [6]. In addition, the growth in [7] was 66.6%; in [8], 61.4%; in assay [9], 67.4%; in assay [10], 62.5%; in assay [11], 79.2%; in assay [12] it was 0.374% (active). In addition, the growth in [13] was 61.8%; in assay [14] it was 51.4%; in assay [15], 57.4%; in assay [16], 69.1%; in assay [17], 80.8%; in assay [18], 70.8%. Besides, the figures for the growth in assay [19] and in assay [20] were 77.9% and 14.3%, respectively.

`COc1cc(OCc2cccc(-c3ccc4c(c3)OCCO4)c2C)cc(OC)c1C=O`: the growth in assay [1] was 52.4%; in assay [2] it was 32.6%; in [3], 85.3%; in assay [4], 73.4%; in assay [5] it was 72.2%; in assay [6], 79.5%. Also, the growth in assay [7] is 42.7%; in assay [8], 69%; in assay [9], 67.1%; in assay [10], 40.8%; in assay [11], 77.8%; in [12], 29.9%. For the same molecule, the growth in assay [13] was 58.9%; in assay [14], 64.8%; in assay [15], 74.2%; in assay [16] it was 70.3%; in assay [17] it was 72.1%; in [18] it was 77.9%. Further, the growth in assay [19] is 42.3%; in [20], 59.2%.

`CCN1C(=O)N(CC)C2C1NN=c1s/c(=C3\C(=O)N(C)c4ccccc43)c(=O)n12` (stereo not given): the growth is 37% in [1]; 96.7% in assay [2]; 48.4% in assay [3]; 29.8% in assay [4]; 6.21% (active) in [5]; 56.8% in assay [6]. In addition, the growth in assay [7] is 21.7%; in assay [8], 35.1%; in assay [9], 36.9%; in [10] it was 8.01% (active); in assay [11], 11.9%; in assay [12] it was 9.16% (active). The growth was 40.8% in [13]; 33.9% in [14]; -14.1% (active) in assay [15]; 70.5% in assay [16]; 7.04% (active) in assay [17]; -24.7% (active) in [18]. In addition, the growth in assay [19] is 94.6%; in assay [20], 43.1%.

As to `Cc1ccccc1NC(=O)Cn1cc(CN2CCN(c3ccnc4cc(Cl)ccc34)CC2)nn1`, the growth in assay [1] is 99.2%; in [2] it was 90.9%; in assay [3], 103%; in assay [4], 90.7%; in [5] it was 98.6%; in assay [6] it was 68.5%. Moreover, the growth in assay [7] was 102%; in assay [8], 106%; in assay [9] it was 104%; in [10] it was 99%; in assay [11] it was 105%; in assay [12], 70%. Further, the growth in [13] was 109%; in assay [14] it was 83.1%; in assay [15], 102%; in assay [16] it was 92.6%; in assay [17], 100%; in assay [18], 97.8%. Moreover, the growth in assay [19] is 109%; in [20], 101%.

On to `CCNCCNc1c(C)c(-c2ccc(C(F)(F)F)cc2)c(C#N)c2nc3ccccc3n12`, for which the growth in assay [1] was 90%; in assay [2], 84.8%; in assay [3], 84.3%; in assay [4] it was 90.9%; in [5] it was 94.1%; in assay [6] it was 47.1%. In addition, the growth in [7] is 76.8%; in assay [8], 88.7%; in [9] it was 77%; in [10], 88.2%; in assay [11], 99.1%; in [12], 54.8%. The growth was 109% in assay [13]; 90.9% in assay [14]; 90.4% in assay [15]; 80.8% in [16]; 91.4% in [17]; 82.7% in assay [18]. Besides, the values for the growth in assay [19] and in [20] were 79.6% and 56.1%, respectively.
